This note sets out measurements from PubChem BioAssay.

As usually defined, the viability is a read-out of living cells in per cent, often relative to untreated cells. For orientation: inhibition means the relative decrease from the control value, in per cent.

Molecules are shown by their SMILES. Inconclusive results are not listed. Active and inactive are the calls of the source.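 Rule for the calls, unless noted: active = inhibition over a set limit, the all-compound mean plus 3 SD, in both replicate runs; inconclusive = over that limit in just one replicate run; inactive = at or under that limit in both runs.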

A short description of test [1]: Her2 expression decrease, cell viability multiplex – SKBR3 breast tumor cells, AlphaScreen, ATP viability, primary screen (AID 461;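 active = Her2 level under about 52% in both replicate screens, with viability over 70% of control, limit read from the data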;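 for Her2 level: lower value means less Her2 protein in the cells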;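 for viability: percent of carrier control wells set as 100% viability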). The note with it: SKBR3 Her2 protein level, 18-24 h, measured here: SKBR3 viability, ATP luminescence, at 10 µM. In general terms: Bead proximity is the source of the signal in Alpha formats.
The target of test [2] is Receptor tyrosine-protein kinase erbB-2 (Homo sapiens) (UniProt P04626). Described as above. The note with it: 18-24 h, at 10 µM, stronger effect = lower value.
Test [3] in a line: reduced viability of SK-BR-3 breast cancer cells – cell-based, 24 h, human, pilot screen (AID 572;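 active = viability at or below 10% of carrier control in both of two separate runs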;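 note: compound exposure lasted between 18 and 24 h rather than exactly 24 h; 100% = carrier-treated control wells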). The conditions noted are these: SK-BR-3 viability, CellTiter-Glo luminescence, at 10 µM, stronger effect = lower value. (In general: ATP-based viability assays read luminescence as a measure of living cells.)
A short description of test [4]: HUVEC growth inhibition – cell-based, human, primary screen (AID 575;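 active = viability at or below 30% in both replicate assays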;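 note: 100% = median of untreated cell wells with 0.1% DMSO on each plate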). The note with it: HUVEC proliferation, CellTiter-Glo luminescence, 72 h; at 10 µM; stronger effect = lower value.
Test [5] is described as follows: H69AR cell proliferation blockers – human, duplicate replicates, primary screen (AID 580;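 active = viability at or under a set limit in both replicates, limit being median viability minus 3 SD, cut at about 48% in these data, passing the limit was not always enough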;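 note: 100% = mean luminescence of untreated wells and 0% = no signal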). The conditions noted are these: H69AR lung tumor cells viability, ATP luminescence, 72 h; at 10 µM; stronger effect = lower value.
Test [6] can be described thus: MRP1 drug-resistance reversers in H69AR cells – cell-based, doxorubicin co-treatment, pilot screen (AID 601;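 active = viability loss from added drug above about 55%, and viability with drug at most 40%, in both replicates, limit read from the data, passing the limit was not always enough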). The note with it: CellTiter-Glo, 72 h, at 10 µM; for differential viability (reversal): stronger effect = higher value.
Test [7] is described as follows: yeast transport mutant growth inhibition pilot in 384-well plates, post-Golgi transport modulator project (AID 636; in the data active = inhibition above about 31%). The conditions noted are these: absorbance 615 nm, about 18 h, stronger effect = higher value.
Test [8] is described as follows: growth suppression of yeast trafficking mutant, preliminary HTS, modulators of trafficking downstream of Golgi apparatus project, 1536-format plate, OD 615 nm (AID 637; in the data active = inhibition above about 30%). The note with it: yeast transport mutant growth, absorbance 615 nm, 18 h; stronger effect = higher value.
The nature of test [9]: S. cerevisiae growth inhibition in permissive medium (OD615), pilot counter-assay for S. cerevisiae lifespan shortening project, permissive growth control (AID 705;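 active = growth inhibition above 25% in both replicates, a cutoff set 3 SD above the mean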). The conditions noted are these: OD615, 24 h, at 10 µM, stronger effect = higher value.
Test [10] can be described thus: S. cerevisiae growth inhibition in restrictive medium, OD615, pilot screen, restrictive growth control, yeast lifespan reduction project (AID 706;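 active = growth inhibition above a set limit, 3 SD over mean compound inhibition, in both replicates, cut at about 43% in these data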;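 note: modified DeaD lifespan yeast strain shifted to restrictive glucose medium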). The conditions noted are these: OD615, 48 h, at 10 µM, stronger effect = higher value.
Test [11] in a line: doxorubicin toxicity protection in MRP-1 cells – H69AR cells, CellTiter-Glo, duplicate, MRP-1 activator project, pilot screen (AID 807;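 active = viability increase at or above a cutoff of the median across tested compounds plus 3 SD, cut at about 8.5% in these data, passing the limit was not always enough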;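 note: compound pretreatment 18-22 h then 72 h combined with doxorubicin; 0% = doxorubicin alone and 100% = vehicle without doxorubicin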). The conditions noted are these: H69AR viability with doxorubicin, CellTiter-Glo luminescence; at 10 µM; stronger effect = higher value.
The nature of test [12]: viability of HCT116 without oncogenic beta-catenin – human colon tumor cells, pilot screen (AID 823;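 active = cell viability at or below a set limit in both duplicate runs, the limit being the all-compound median minus 4 SD, cut at about 23% in these data, passing the limit was not always enough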;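 note: 0% = wells killed by 20 µM Hyamine and 100% = untreated DMSO cell wells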). The conditions noted are these: HCT116 beta-catenin knockout viability, CellTiter-Glo, 60 h; at 10 µM; stronger effect = lower value.
Test [13] in a line: viability of PTEN-null HCT116 cells – cell-based, HCT116 clonal line, CellTiter-Glo, pilot screen (AID 824;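 active = viability at or below 27.92% in each of two runs, the all-compound median minus 4 SD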;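 note: 0% = 20 µM Hyamine control and 100% = vehicle cell control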). The note with it: HCT116 PTEN-deleted viability, 60 h, at 10 µM, stronger effect = lower value.
Test [14] is described as follows: RAM pathway blockade in budding yeast – dse1pr::URA3 reporter, 5-FOA selection, pilot screen (AID 869).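 Note: 0% = DMSO wells with no growth and 100% = 10 µM 1-NA-PP1 with full growth; RAM network block rescues cells from 5-FOA so hits raise OD615 growth.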 The note with it: S. cerevisiae dse1pr::URA3 5-FOA growth, OD615, 2 d; at 10 µM; stronger effect = higher value; strain carries analog-sensitive mutant Cbk1 kinase.
Test [15] in a line: RAM signaling pathway blockade in yeast – S. cerevisiae, Pdr1DBD-CYC8 efflux-inhibited sensitized strain, primary screen (AID 1298;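 active = RAM network inhibition above 8.4% in each of two replicates, 3 SD over the compound average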;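 note: 0% = DMSO untreated cells without growth and 100% = 10 µM 1-NA-PP1 full growth; higher means more yeast growth rescued from 5-FOA killing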). The conditions noted are these: S. cerevisiae cbk1-as DSE1-URA3 strain, 5-FOA growth OD615, 2 d; at 50 µM; stronger effect = higher value.
Setting [16] is: H69AR cells + 2 uM doxorubicin, measured here: viability with 2 uM doxorubicin, stronger effect = lower value.
The mark [17] stands for this setting: H69AR cells, compound alone cytotoxicity.

Chain of Receptor tyrosine-protein kinase erbB-2 (Homo sapiens) (P04626 whole entry, looked up): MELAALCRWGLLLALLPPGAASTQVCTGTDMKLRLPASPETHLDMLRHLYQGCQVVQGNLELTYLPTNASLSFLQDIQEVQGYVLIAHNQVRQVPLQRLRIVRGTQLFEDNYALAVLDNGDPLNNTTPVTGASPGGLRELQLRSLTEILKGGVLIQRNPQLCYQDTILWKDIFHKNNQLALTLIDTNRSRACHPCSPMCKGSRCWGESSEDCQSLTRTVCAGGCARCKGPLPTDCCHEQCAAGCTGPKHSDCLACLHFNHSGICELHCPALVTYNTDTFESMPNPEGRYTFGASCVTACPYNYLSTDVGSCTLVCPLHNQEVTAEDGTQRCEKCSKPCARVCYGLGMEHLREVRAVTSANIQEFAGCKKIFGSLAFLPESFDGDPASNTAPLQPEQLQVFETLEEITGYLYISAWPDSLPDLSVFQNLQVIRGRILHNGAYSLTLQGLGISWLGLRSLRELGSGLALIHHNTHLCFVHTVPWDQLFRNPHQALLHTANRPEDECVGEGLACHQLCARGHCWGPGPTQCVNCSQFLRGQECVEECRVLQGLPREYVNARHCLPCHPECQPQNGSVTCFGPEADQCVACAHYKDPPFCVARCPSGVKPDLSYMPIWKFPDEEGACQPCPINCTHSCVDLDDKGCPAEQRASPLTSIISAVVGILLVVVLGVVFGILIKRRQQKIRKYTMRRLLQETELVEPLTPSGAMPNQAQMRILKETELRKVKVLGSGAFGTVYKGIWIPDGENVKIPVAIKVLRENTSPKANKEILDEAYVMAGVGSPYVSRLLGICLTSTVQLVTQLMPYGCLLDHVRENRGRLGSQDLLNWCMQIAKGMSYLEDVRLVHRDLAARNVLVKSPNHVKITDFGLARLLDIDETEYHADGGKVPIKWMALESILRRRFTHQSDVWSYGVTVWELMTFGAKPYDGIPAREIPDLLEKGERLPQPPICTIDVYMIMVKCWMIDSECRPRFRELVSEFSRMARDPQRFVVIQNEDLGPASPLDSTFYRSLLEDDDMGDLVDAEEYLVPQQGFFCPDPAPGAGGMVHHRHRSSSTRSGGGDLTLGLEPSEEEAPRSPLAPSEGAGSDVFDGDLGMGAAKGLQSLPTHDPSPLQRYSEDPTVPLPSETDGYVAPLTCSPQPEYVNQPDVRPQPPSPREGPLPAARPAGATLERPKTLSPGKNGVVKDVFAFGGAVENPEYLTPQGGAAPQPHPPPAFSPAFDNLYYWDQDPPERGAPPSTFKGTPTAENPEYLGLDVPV

Take `CCOC(=O)CN1C(=O)C(=O)c2cccc(C)c21`: the viability in [1] was 80%; in test [3], 80% (inactive); in test [4], 86.5% (inactive); in test [5] it was 76% (inactive); in [6] (setting [16]), 76.6%; in [6] (setting [17]), 76%. Also, the viability was 88.4% (inactive) in test [12] and 92.4% (inactive) in [13]. The Her2 level in test [2] is 101% (inactive). The differential viability (reversal) in test [6] (H69AR cells + 2 uM doxorubicin) is -0.56% (inactive). For the same compound, the inhibition is -1.54% (inactive) in [7], -0.5% (inactive) in test [8] and 1.77% (inactive) in test [14]. Besides, the growth inhibition was 0.235% (inactive) in test [9] and -4.38% (inactive) in [10]. For the same compound, in test [11], the viability increase was -4.97% (inactive). In addition, in [15], the RAM network inhibition is 1.05% (inactive).
For the compound `O=C(c1cnc2n(c1=O)CCS2)N1CCc2ccccc21`, the viability is 99.5% in test [1]; 99.5% (inactive) in test [3]; 96% (inactive) in test [4]; 101% (inactive) in test [5]; 98.1% in test [6] (setting [16]); 101% in test [6] (setting [17]). The viability was 97% (inactive) in test [12] and 102% (inactive) in test [13]. Moreover, the Her2 level in test [2] was 83% (inactive). For the same compound, in test [6] (H69AR cells + 2 uM doxorubicin), the differential viability (reversal) is 3.18% (inactive). For the same compound, the inhibition in test [7] is -2.13% (inactive); in test [8], 0.16% (inactive); in test [14] it was 1.24% (inactive). Further, the growth inhibition is -3.25% (inactive) in test [9] and -7.63% (inactive) in test [10]. Moreover, the viability increase in test [11] was 0.01% (inactive). Besides, the RAM network inhibition in test [15] was -0.32% (inactive).
For the compound `CCN1CCN(C(=O)c2cn(CC)c3ccc(S(=O)(=O)N(C)C)cc3c2=O)CC1`, the viability in test [1] was 85.5%; in test [3], 85.5% (inactive); in test [4], 100% (inactive); in test [5] it was 107% (inactive); in test [6] (setting [16]) it was 96.5%; in test [6] (setting [17]) it was 107%. In addition, the viability in test [12] is 101% (inactive); in [13], 93.7% (inactive). For the same compound, in test [2], the Her2 level is 104% (inactive). Besides, in [6] (H69AR cells + 2 uM doxorubicin), the differential viability (reversal) is 11% (inactive). Moreover, the inhibition in [7] is 0% (inactive); in test [8], -1% (inactive); in test [14], 2.08% (inactive). Also, the growth inhibition was -7.52% (inactive) in [9] and -18% (inactive) in test [10]. Also, the viability increase in [11] was -2.35% (inactive). Further, the RAM network inhibition in test [15] was -1.09% (inactive).
For the compound `CCN(CC)CCN1C(=O)c2oc3ccc(F)cc3c(=O)c2C1c1ccncc1` (stereo not given), the viability in [1] was 89.5%; in test [3], 89.5% (inactive); in test [4] it was 95.6% (inactive); in test [5], 87.5% (inactive); in [6] (setting [16]), 83.5%; in [6] (setting [17]), 87.5%. For the same compound, the viability in [12] was 96.4% (inactive); in [13], 95.9% (inactive). In addition, the Her2 level in [2] is 96.5% (inactive). Moreover, the differential viability (reversal) in [6] (H69AR cells + 2 uM doxorubicin) was 4.02% (inactive). The inhibition in test [7] is -3.2% (inactive); in [8] it was -8.67% (inactive); in [14], 0.78% (inactive). Besides, the growth inhibition in [9] is -0.15% (inactive); in test [10] it was -0.92% (inactive). In addition, the viability increase in test [11] was 0.69% (inactive). The RAM network inhibition in test [15] was 2.14% (inactive).
For the compound `CC1(C)CC(=O)c2cnc(NC(=O)CCc3ccccc3)nc2C1`, the viability was 93% in test [1]; 93% (inactive) in test [3]; 112% (inactive) in test [4]; 90.2% (inactive) in [5]; 89.2% in test [6] (setting [16]); 90.2% in test [6] (setting [17]). In addition, the viability in test [12] was 97.6% (inactive); in [13], 101% (inactive). The Her2 level in [2] was 82% (inactive). Also, the differential viability (reversal) in test [6] (H69AR cells + 2 uM doxorubicin) is 0.98% (inactive). The inhibition in test [7] was -0.65% (inactive); in [8] it was -4.5% (inactive); in test [14], 1.27% (inactive). Besides, the growth inhibition in [9] is -7.5% (inactive); in test [10], -11.6% (inactive). Moreover, the viability increase in test [11] was 1.81% (inactive). The RAM network inhibition in test [15] is 6.48% (inactive).
